# Source: PubChem BioAssay
# SARS PLpro yeast: blocks SARS-CoV papain-like protease in a yeast assay; S. cerevisiae expressing SARS-CoV PLpro, growth rescue; 330,000 tested, 0.19% active; AID 485353; Potency, µM (top dose mostly 32.9 µM), without a hit: at the top dose activity, positive = growth rescue, usual class: activators; calls by dose curve; further: 0% is about no effect; nearly all actives have a fitted effect of over 55% in size
# Pf growth 96h: inhibits malaria parasite growth, 96 h. 320,000 tested, 6.9% active. P. falciparum luciferase reporter growth, 96 h. Potency, µM (top dose mostly 28.7 µM), inactives show at the top dose activity change, negative = inhibition, hits mostly inhibitors; further: on the % scale 0 is the no-effect control and ±100 the full control effect
#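 Erythrocytes infected with luciferase-expressing P. falciparum were dispensed at 2% hematocrit and 0.05% parasitemia (final), then incubated with compounds 96 hours at 37 C in 5% CO2. Luminescence after detection reagent addition reported growth.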
# Pf growth 48h: inhibits P. falciparum growth in the first generation, 48 h; AID 504832; Potency, µM (titrated, usually from 28.7 µM), for inactives: at the highest dose activity change, negative = inhibition, usual class: inhibitors; P. falciparum luciferase growth in erythrocytes, 48 h; 310,000 tested, 5.9% active; further: on the % scale 0 is the no-effect control and ±100 the full control effect
#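 Luciferase-expressing parasites in RBCs, 2% Hct / 0.1% parasitemia final; RPMI 1640 + 0.5% Albumax; 37 C, 5% CO2, one generation; luminescence read-out, lower signal = inhibition.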
# NS1 function inh: inhibitors of influenza NS1 protein function; Potency, µM (top dose mostly 46.1 µM), for the others: at the highest dose activity, positive = more growth; 270,000 tested, 0.4% active; calls by dose curve; further: actives are rising curves; nearly all actives have a fitted effect of over 50% in size
#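 S. cerevisiae expressing influenza A NS1, grown in glucose, washed, then diluted 1:100 into pH 6.0 -URA galactose medium with 23 nl compound. Growth recovery read as OD600; NS1-free strain serves as control.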
# Active calls of the source: *; u = inconclusive; x = not tested or not shown; [ ] = remark or other dose. A selection: hits, their analogues and other compounds. The true share with any hit is near 10%. Unless noted, the call rests on the fitted dose curve; in most records, active means well fitted inhibition curve with a large enough effect; inconclusive means small, poorly fitted or top-dose-only effect, or another doubt; inactive means no such curve, though single readings can be large or run the other way. Potency means the concentration at half of the fitted maximal effect.
SMILES,SARS PLpro yeast,Pf growth 96h,Pf growth 48h,NS1 function inh
COc1ccccc1C(=O)NCCC(=O)Nc1ccc(S(=O)(=O)N2CCCC(C)C2)cc1 (stereo unspecified),-6%,u,15µM*,x
COC(=O)C1(C)NC(c2cccc(C)c2)C2C(=O)N(c3ccc(F)cc3)C(=O)C21 (stereo unspecified),0%,3.7µM*,-4%,9%
Cc1ccc(C2(C)NC(=O)N(CC(=O)NNC(=O)c3cc(C)oc3C)C2=O)cc1 (stereo unspecified),2%,48%,18%,x
CC(NC(=O)COC(=O)c1ccc2c(=O)n3c(nc2c1)CCCCC3)c1ccccc1 (stereo unspecified),5%,-21%,u,x
COc1ccc(CN(C)C(C)C(=O)Nc2ccc([N+](=O)[O-])cc2Cl)cc1OC (stereo unspecified),3%,12µM*,u,-14%
COc1cc(S(=O)(=O)N(Cc2cccs2)CC2CCCO2)ccc1-n1cnnn1 (stereo unspecified),-4%,4.1µM*,-18%,-14%
CCc1ccc(-c2nc(CS(=O)CC(=O)NCCCN3CCOCC3)c(C)o2)cc1 (stereo unspecified),-2%,7.4µM*,67%,14%
c1ccc(CNc2nc3ccccc3[nH]2)cc1,0%,-4%,-23%,2%
Cc1cc(-c2nnc(SCC(=O)Nc3ccc(F)cc3F)n2N)n[nH]1,2%,-1%,48%,1%
CCOc1ccc(N(CC(=O)N2CCN(c3ccccc3OC)CC2)S(=O)(=O)c2ccc(F)cc2)cc1,1%,0.93µM*,u,-14%
Cc1nn(-c2ccccc2)c(N2CCCC2)c1/C=N/NC(=S)Nc1cc(C(F)(F)F)ccc1Cl,5%,4.1µM*,12µM*,13%
CC1Cc2cc(S(=O)(=O)CCC(=O)N3CCN(c4ccccc4)CC3)ccc2N1C(=O)C1CC1 (stereo unspecified),3%,9.3µM*,-12%,7%
CCC(=O)Nc1ccc(N2CCC(C)CC2)cc1,-4%,10µM*,-17%,-1%
CCSc1nc(-c2ccc(OC)cc2)cc(-c2ccccc2)c1C#N,6%,13µM*,x,3%
COCCCNc1nc2cc(OC)c(OC)cc2c2nc(-c3ccccc3)nn12,-1%,-2%,0.29µM*,0%
O=C(Nc1ccc(S(=O)(=O)N2CCOCC2)cc1)c1cc(-c2ccccc2O)n[nH]1,-1%,u,10µM*,-1%
CCOC(=O)N1CCN(S(=O)(=O)N2CCCC(C(=O)NCc3ccccc3Cl)C2)CC1 (stereo unspecified),5%,12µM*,6%,-14%
COCCn1c(=O)[nH]c(=O)c2cc(C(=O)c3cc(Cl)ccc3O)cnc21,1%,u,9.3µM*,x
CCCN(CCC)S(=O)(=O)c1cccc(-c2csc(C)n2)c1,-3%,u,10µM*,-2%
CCOC(=O)C1(Cc2ccccc2C(F)(F)F)CCN(CC(O)CO)CC1 (stereo unspecified),-1%,0%,7%,-4%
CCc1noc(C)c1C(=O)N1CCCC1,-5%,u,12%,8%
Cc1nc(N2CCN(C(=O)c3ccco3)CC2)c2c3c(sc2n1)CCC3,-5%,x,u,-67%
CC/C(=N\n1nnnc1Nc1ccccc1)c1ccccc1,-23%,-18%,10µM*,-12%
Cc1cc2c(cc1C)CN(c1ccccc1)C2,-1%,u,2%,3%
COc1ccccc1NC1=C(NC(C)=O)C(=O)c2ccccc2C1=O,-4%,u,3.7µM*,-3%
SMILES,SARS PLpro yeast,Pf growth 96h,Pf growth 48h,NS1 function inh
CN(C(=O)CSc1ncnc2sc3c(c12)CCCC3)C1CCS(=O)(=O)C1 (stereo unspecified),5%,x,x,x
COc1cc(NC(=O)C2=COCCO2)c(OC)cc1Cl,-1%,-2%,-6%,x
Cc1nn2c(N3CCN(C)CC3)cc(C(C)(C)C)nc2c1-c1ccccc1,0%,3.3µM*,u,-1%
Cn1ncc(Cl)c1C(=O)N/N=C/c1cccc(OC2CSC2)c1,1%,-10%,1%,8%
COc1cc2c(cc1OC)C(c1cc3cccc(C)c3[nH]c1=O)N(C(=O)c1ccco1)CC2 (stereo unspecified),1%,-6%,12µM*,20%
COc1ccc(O)c(C(=O)c2coc(=N)c(C(=O)Nc3ccc(SC(F)F)cc3)c2)c1,1%,2.3µM*,u,x
CC1(C)CC(=O)c2cnc(NC(=O)CCc3ccccc3)nc2C1,2%,x,8%,-3%
CC(C)OC(=O)C(C(=O)C(F)(F)F)c1cc(NS(=O)(=O)c2ccc3ccccc3c2)c2ccccc2c1O (stereo unspecified),-65%,3.3µM*,9.3µM*,28%
NC(=O)C1CC2(NC(=O)NC2=O)c2cc(F)ccc2O1 (stereo unspecified),x,-15%,-2%,x
COc1cc(C(=O)NC(C)CCn2cccn2)ccc1OC1CCN(C(C)=O)CC1 (stereo unspecified),-9%,u,-1%,8%
CCCCN1CCc2[nH]c(=S)[nH]c(=O)c2C1,-1%,25%,1%,11%
CCCCc1nc2ccccc2[nH]1,-2%,14%,19%,-6%
COc1ccc(C2C=C(c3ccc(C)c(C)c3)Nc3ncnn32)c(OC)c1OC (stereo unspecified),2%,9.3µM*,x,-75%
O=C(NNc1ccc(C(F)(F)F)cc1[N+](=O)[O-])c1ccc(NS(=O)(=O)c2ccc(F)cc2)cc1,-4%,8.3µM*,u,11%
CC(=O)Nc1ccc(S(=O)(=O)NCc2cc(=O)n(C)c(=O)n2C)cc1,11%,11%,20%,15%
O=C(Nc1ccc(-c2nc3ccccc3o2)cc1)c1cc(-n2cnnc2)ccc1Cl,16%,15µM*,12µM*,4%
CCOc1ccc(-c2nc(N)ncc2Oc2ccc(OC)cc2)c(O)c1,0%,u,12µM*,0%
c1csc(CNc2ncnc3nc[nH]c23)c1,1%,u,9%,-62%
C/C(=N\NC(=O)C1CCCC1)c1ccc(Cl)cc1Cl,-5%,-21%,10%,4%
COC(=O)c1[nH]c2cccc(OC)c2c1NC(=O)CN1CCN(c2cccc(OC)c2)C(C)C1 (stereo unspecified),-17%,-14%,u,-29%
CN(Cc1ccc(Cl)c(Cl)c1)C(=O)CN1C(=O)NC2(CCCC2)C1=O,-2%,15%,u,x
CCCCCCn1c(=O)[nH]c2c(c1=O)CCC2,-2%,16%,4%,-1%
O=C(CSc1nnnn1-c1cccc(F)c1)NC1CCCCC1,0%,20%,9%,x
CCOc1ccccc1N1CCN(C(=O)c2ccc(NS(=O)(=O)c3ccc4[nH]c(=O)[nH]c4c3)cc2)CC1,-5%,u,-8%,x
COc1c(-c2ccccc2)oc2c(ccc3occc32)c1=O,1%,-23%,-27%,x
COc1cccc(/C=C2\Oc3ccc(O)cc3C2=O)c1O,0%,-10%,5.2µM*,-31%
